Experimental findings from PubChem BioAssay are described below.

The assay relates to Chordin-like protein 2 (CHRDL2). The assay can be described thus: compounds binding chordin-like 2 – biochemical, small-molecule microarray, 635 nm fluorescence, primary screen (AID 1126).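 Further: printed compound slides probed with Chrdl2 protein at 4 µg/mL for 1 h at 4 C; score merges 667 nm emission intensity with signal to noise over three replicate slides.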 The conditions noted are these: fluorescence 635 nm, higher = more signal.
Regarding `COCCOC(=O)N1C(=O)[C@@]2(c3cc(C#CC4(O)CCCCCC4)ccc31)[C@H](C(=O)N1CCCCCCC1)[C@H]1C(=O)O[C@H](c3ccccc3)[C@H](c3ccccc3)N1[C@@H]2c1ccc(O)cc1`, the composite z-score came to 0.519.
The figure for `C=CCC(OC(C)=O)[C@@H]1[C@@H](N(Cc2cc3ccccc3o2)C(=O)Cc2ccc(F)cc2)c2cc(OCCCO)ccc2N1C(=O)c1ccc(-c2ccccc2)cc1` (stereo partly specified) is -0.26.
The value for `O=C(CS)NCCCCCNC(=O)[C@H]1C[C@H]2C(=O)N[C@@H](Cc3ccccc3)C(=O)N2[C@H]1c1ccc(O)cc1` was 0.905.
The figure for `CO[C@H]1COC(=O)CC=C[C@@H](C)COC(=O)[C@@H](C)NC(=O)CC=C[C@@H]1C` is 1.59; for `CCC(=O)[C@]12O[C@@]3([C@@H]4C(=O)OCC[C@@H]41)N(Cc1ccccc1)C(C)=C(C(=O)OC)[C@@H](c1ccccc1)N3C2=O` it is -0.334.
As to `C[C@]1(C(=O)NCCN2CCOCC2)c2ccccc2C(=O)N(Cc2ccccc2)[C@H]1c1ccc(CO)cc1`, the composite z-score is -0.479.
The figure for `CC[C@H]1C2=C3C(CC[C@H]4C(OC)OC[C@](C)([C@@H]34)N(C(=O)OC(C)(C)C)C2)C(CO)C1CO` (stereo partly specified) is -0.656; for `O=C1c2ccccc2[C@@]2(Cc3ccccc3N(CC(F)(F)F)C2=O)[C@H](c2ccc(CO)cc2)N1C1CCCCC1` it is 0.759; for `C=C(C(=O)CC[C@H](OC(=O)c1ccccc1-c1ccccc1C(=O)O)c1ccc(CO)o1)C(C)C` it is 0.442.
As for `CC1=C([C@H](O)CCc2ccccc2)[C@H](CO)[C@@H]2C(=O)N(Cc3ccccc3)C(=O)[C@@H]2C1`, the composite z-score was -0.0449.
`O=C1O[C@H](c2ccccc2)[C@H](c2ccccc2)N2[C@H]1[C@@H](C(=O)NC[C@H](O)c1ccccc1)[C@]1(C(=O)Nc3ccc(C#CC4=CCCCC4)cc31)[C@H]2c1ccc(OCCO)cc1` yielded a composite z-score of 0.424.
The figure for `COc1cc(Cc2cc3c(c(CCc4ccccc4)n2)[Si](C(C)C)(C(C)C)OC3)cc(OC)c1OC` is 0.182; for `CO[C@H]1O[C@H](CO)[C@@H](OC(=O)CCc2ccccc2)[C@@H]2OC(=O)[C@H](Cc3cccc(Br)c3)C/C=C/C[C@@H](Cc3cccc(Br)c3)C(=O)O[C@@H]12` it is -1.41; for `Cc1ccc(S[C@]2(C(=O)NCCCN(C)C)CC(=O)N(C3CCCCC3)[C@@H]2c2ccc(CO)cc2I)cc1` it is -0.801.
Compound `COC(=O)[C@@]1(Cc2ccccc2CN=[N+]=[N-])N=C(c2ccc(OCCCO)cc2)O[C@H]1c1ccccc1N=[N+]=[N-]` registered a composite z-score of -0.388.
The figure for `CO[C@@H]1COC(=O)[C@H](C)NC(=O)CC=C[C@@H](C)[C@H](OC)COC(=O)[C@H](C)NC(=O)CC=C[C@H]1C` is 1.16; for `COCCOC(=O)N1C(=O)[C@@]2(c3cc(C#CCNC(N)=O)ccc31)[C@H](c1ccc(OCCO)cc1)N1[C@H](c3ccccc3)[C@H](c3ccccc3)OC(=O)[C@H]1[C@@H]2C(=O)Nc1nc2ccccc2s1` it is 0.903; for `C=CC[C@@]1(C(=O)N2CCOCC2)N=C(c2ccc(OCCCO)cc2)O[C@@H]1c1ccccc1` it is -0.796.
Regarding `COc1cc2c(cc1OC)CN(C(=O)[C@H]1[C@@H]3C(=O)O[C@@H](c4ccccc4)[C@@H](c4ccccc4)N3[C@@H](c3ccc(O)cc3)[C@]13C(=O)Nc1ccc(C#CC4(O)CCCCCC4)cc13)CC2`, the composite z-score came to 1.24.
`O=C/C=C/c1ccccc1Cl` had a composite z-score of -0.768.
The figure for `C=CCC(OC(C)=O)[C@@H]1[C@@H](N(Cc2cccc3ccccc23)C(=O)Cc2ccc(F)cc2)c2cc(OCCCO)ccc2N1C(=O)Cc1ccc2ccccc2c1` (stereo partly specified) is -0.214; for `CC(=O)NCCCC[C@@H]1NC(=O)[C@@H]2C[C@H](C(=O)NCCCCCNC(=O)CS)[C@H](c3ccc(O)cc3)N2C1=O` it is -0.13; for `C[N+](C)(C)CCCCNC(=O)[C@@H]1C[C@@H]2C(=O)N3CCC[C@H]3C(=O)N2[C@@H]1c1cccc(OCCO)c1` it is 1.04.
The figure for `O=C(NCC(O)CO)[C@]1(Cc2ccccc2)N=C(c2ccc(OCCCO)cc2)O[C@@H]1c1ccccc1` (stereo partly specified) is -1.93.
The figure for `COC(=O)Cn1c(C(=O)N2CCCC2)cc2c1C[C@H]1CN(C(=O)c3ccccc3)[C@@](Cc3ccccc3)(C(=O)OC)[C@@H]21` is -1.13; for `CCOC(=O)[C@H]1C/C=C/C[C@H](C(=O)OCC)C(=O)O[C@H]2[C@@H](OC)O[C@H](CO)[C@@H](OC(=O)Nc3ccc(Br)cc3)[C@@H]2OC1=O` it is -0.12.
Consider `CO[C@@H]1COC(=O)[C@@H]2CCCN2C(=O)CC=C[C@@H](C)[C@H](OC)COC(=O)[C@@H]2CCCN2C(=O)CC=C[C@H]1C`, for which the composite z-score is 1.36.
The value for `COCCOC(=O)N1C(=O)[C@@]2(c3cc(C#CCCO)ccc31)[C@H](c1ccc(O)cc1)N1[C@H](c3ccccc3)[C@H](c3ccccc3)OC(=O)[C@H]1[C@@H]2C(=O)Nc1nc2ccccc2s1` was 0.633.
The value for `COc1cc2c(cc1OC)CN(C(=O)[C@@H]1[C@H]3C(=O)O[C@H](c4ccccc4)[C@H](c4ccccc4)N3[C@H](c3ccccc3OCCO)[C@@]13C(=O)Nc1ccccc13)CC2` was 0.182; that for `COc1ccc([Si](C)(C)[C@H]2[C@H](CCO)O[C@@]3(C(=O)N(Cc4ccc(N5CCCCC5=O)cc4)c4ccccc43)[C@@H]2C)cc1` was -0.0425.
The figure for `CCCCO[C@H]1C[C@H]2C(Br)=C[C@@]1(CO)C(=O)[C@]21CO1` is 0.569.
On to `CCOC(=O)C[C@H]1[C@H](OC(=O)c2ccccc2-c2ccccc2)[C@@H](NC(=O)C2CCCCC2)c2cc(OCCCO)ccc2N1C(=O)c1ccccc1`, for which the composite z-score turned out to be 0.173.
The figure for `CO[C@H]1COC(=O)[C@H](C)NC(=O)CC=C[C@@H](C)[C@H](NS(=O)(=O)c2ccc(C)cc2)COC(=O)[C@@H](OCc2ccccc2)C=C[C@@H]1C` is 1.03; for `CC(C)CNC(=O)[C@@]1(C)c2ccccc2C(=O)N(Cc2ccc(OC(F)(F)F)cc2)[C@H]1c1ccc(CO)cc1` it is -1.3.
`CC(C)C[C@@H]1NC(=O)[C@H]2C[C@@H](C(=O)NCCCCCC[N+](C)(C)C)[C@@H](c3ccc(O)cc3)N2C1=O` returned a composite z-score of 0.362.
Compound `C=CC[C@@]1(C(=O)NCC(O)CO)N=C(c2ccc(OCCCO)cc2)O[C@@H]1c1ccccc1CN=[N+]=[N-]` (stereo partly specified) displayed a composite z-score of -0.834.
